Reference: PubChem BioAssay (NCATS)
Inconclusive results are not listed. Activity calls are given as the source filed them. The call rests on the fitted dose curve; in most records, active means well fitted curve in the direction sought with a large enough effect; inconclusive means small, poorly fitted or top-dose-only effect, or another doubt; inactive means no such curve, though single readings can be large; an effect the other way counts as inactive or inconclusive.

Columns and labels:
[1] = biological target: Metallo-beta-lactamase type 2 (Klebsiella pneumoniae) (UniProt C7C422); experiment: qHTS to identify inhibitors of the New Delhi Metallo-beta-lactamase (NDM): assay validation screen against the NCATS LOPAC Collection (AID 1794843);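 further: nitrocefin turnover by NDM-1 measured as 485 nm absorbance at plateau; series mostly up to about 38 µM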
Chain of Metallo-beta-lactamase type 2 (Klebsiella pneumoniae) (C7C422 whole entry, looked up): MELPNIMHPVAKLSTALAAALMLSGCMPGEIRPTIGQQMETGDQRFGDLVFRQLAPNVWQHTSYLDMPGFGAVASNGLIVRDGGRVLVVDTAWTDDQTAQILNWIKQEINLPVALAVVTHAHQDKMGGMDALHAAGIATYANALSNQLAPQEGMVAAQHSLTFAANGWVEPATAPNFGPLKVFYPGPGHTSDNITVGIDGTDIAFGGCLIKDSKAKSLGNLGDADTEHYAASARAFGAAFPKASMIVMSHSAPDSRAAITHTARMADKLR
Summary of the method: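 Enzyme 2 nM final, 50 mM HEPES pH 7.0, 1 uM ZnSO4, 0.01% Tween20; cpds in DMSO, preincub w/ enzyme; + nitrocefin (50 uM stock); A485 at plateau; no-enzyme column as blank.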

[2] = biological target: Glutathione peroxidase 1 (Homo sapiens) (UniProt P07203); experiment: Primary qHTS Assay for Inhibitors of Recombinant Selenoprotein Glutathione Peroxidase 1 (GPX1) (AID 1845191); further: nearly all actives have a fitted effect of over 65% in size
Chain of Glutathione peroxidase 1 (Homo sapiens) (P07203 whole entry, looked up): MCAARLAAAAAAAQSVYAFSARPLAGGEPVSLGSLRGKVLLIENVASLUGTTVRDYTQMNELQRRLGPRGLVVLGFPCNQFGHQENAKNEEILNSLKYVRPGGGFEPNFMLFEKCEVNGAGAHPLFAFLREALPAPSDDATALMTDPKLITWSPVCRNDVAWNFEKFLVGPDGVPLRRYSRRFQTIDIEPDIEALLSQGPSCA
Summary of the method: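 GPX1 10 nM, GR 100 nM, GSH 1 mM, NADPH 0.5 mM, CHP 0.5 mM (final). 30-min cpd preincubation, RT. Ex340/Em450 read t=0, t=15 min.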

[3] = biological target: Phospholipid hydroperoxide glutathione peroxidase GPX4 (Homo sapiens) (UniProt P36969); experiment: Primary qHTS Assay for Inhibitors of Recombinant Selenoprotein Glutathione Peroxidase 4 (GPX4) (AID 1845192); further: nearly all actives have a fitted effect of over 65% in size
Chain of Phospholipid hydroperoxide glutathione peroxidase GPX4 (Homo sapiens) (P36969 whole entry, looked up): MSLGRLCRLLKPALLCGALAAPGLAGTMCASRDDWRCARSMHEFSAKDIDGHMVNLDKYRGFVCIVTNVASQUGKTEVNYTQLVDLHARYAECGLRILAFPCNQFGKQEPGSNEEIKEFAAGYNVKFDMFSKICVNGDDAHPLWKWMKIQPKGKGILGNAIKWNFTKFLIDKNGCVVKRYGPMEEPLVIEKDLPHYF
Summary of the method: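 qHTS, GR-coupled: GPX4 200 nM + cpd 30 min RT → GSH 1 mM, NADPH 0.5 mM, GR 100 nM → CHP 0.5 mM start; fluor 340/450 at t0 and t15 min; no-enzyme wells as control.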

Measured: Potency

Nc1nc(Cl)nc2c1ncn2[C@@H]1O[C@H](COP(=O)(O)OP(=O)(O)OP(=O)(O)O)[C@@H](O)[C@H]1O
inactive: all assays above

O=C(/C=C/c1ccc(O)c(O)c1)OCCc1ccccc1
inactive: all assays above

CC(N)C(=O)OC(C)(C)Cc1ccc(Cl)cc1 (stereo not drawn)
inactive: all assays above

CC(C)(C=O)Cc1cc(C(C)(C)C)c(O)c(C(C)(C)C)c1
inactive: all assays above

OC[C@H]1O[C@@H](n2cnc3c(NC4CCCCC4)ncnc32)[C@H](O)[C@@H]1O
inactive: all assays above

CCOC(=O)C1=C(C)NC(C)=C(C(=O)OCC)C1c1c(F)c(F)c(F)c(F)c1F
inactive: all assays above

CCCN(CC1CC1)c1nc(C)nc(Nc2c(Cl)cc(Cl)cc2Cl)c1Cl
inactive: all assays above

Nc1nc2c(ncn2[C@@H]2O[C@H](CO)[C@@H](O)[C@@H]2O)c(=O)[nH]1
inactive: all assays above

COc1ccccc1CNCCCCCCNCCCCCCCCNCCCCCCNCc1ccccc1OC
inactive: all assays above

O=C(Nc1ccccc1)c1cc([N+](=O)[O-])ccc1Cl
inactive: all assays above

CN1CCc2cc(NC(=O)Nc3cccnc3)ccc21
inactive: all assays above

COc1cc2c(CCNC(C)=O)c[nH]c2cc1Cl
inactive: all assays above

CCC1C(=O)OCC1Cc1cncn1C (stereo not drawn)
inactive: all assays above

O=C(NOCC1CC1)c1cc(Br)c(F)c(F)c1Nc1ccc(I)cc1Cl
inactive: all assays above

CCCCCCCC/C=C\CCCCCCCC(=O)NCCO
inactive: all assays above

CC1OC1P(=O)(O)O (stereo not drawn)
inactive: all assays above

COc1ccc(C(=O)/C(Cc2cc(OC)c(OC)c(OC)c2)=C(\C(=O)O)c2ccc3c(c2)OCO3)cc1
inactive: all assays above

COc1cccc(C(=O)NCCN2CCN(c3ccc(Cl)cc3)CC2)c1
inactive: all assays above

CCNC(=O)[C@H]1O[C@@H](n2cnc3c(N)nc(NCCc4ccc(CCC(=O)O)cc4)nc32)[C@H](O)C1O (stereo partly drawn)
inactive: all assays above

N#C/C(=C\c1ccc(-c2cc(Cl)ccc2Cl)o1)C(=O)Nc1cccc2ncccc12
inactive: all assays above

CC12C(=O)OC(=O)C1(C)C1CCC2O1 (stereo not drawn)
inactive: all assays above

O=C(/C=C/c1ccc(O)cc1)c1ccc(O)cc1O
inactive: all assays above

Brc1cc2c(cc1[C@H]1Nc3ccccc3[C@H]3C=CC[C@H]31)OCO2
inactive: all assays above

COc1cc(OC)c(/C=C2/C(=O)Nc3ccccc32)c(OC)c1
inactive: all assays above

COCCOc1cc2nc[nH]c(=O)c2cc1OCCOC
inactive: all assays above

Oc1ccc(C2CNCc3sccc32)cc1O (stereo not drawn)
inactive: all assays above

CC(C)CC(NP(=O)(O)O[C@@H]1O[C@@H](C)[C@H](O)[C@@H](O)[C@H]1O)C(=O)NC(Cc1c[nH]c2ccccc12)C(=O)O (stereo partly drawn)
inactive: all assays above

O=[N+]([O-])c1ccc2c(c1)S(=O)(=O)C=C2
inactive: all assays above

Brc1c(Br)c(Br)c2n[nH]nc2c1Br
inactive: all assays above

NCCCS(=O)(=O)O
inactive: all assays above

N#C/C(=C\c1ccc(O)c(O)c1)C(=O)c1ccc(O)c(O)c1
inactive: all assays above

Cc1ccc(O)c(N=Nc2ccccc2)n1
inactive: all assays above

O=C(c1ccc(OCCCc2cnc[nH]2)cc1)C1CC1
inactive: all assays above

CC[C@H]1OC(=O)[C@H](C)[C@@H](O[C@H]2C[C@@](C)(OC)[C@@H](O)[C@H](C)O2)[C@H](C)[C@@H](O[C@@H]2O[C@H](C)C[C@H](NC)[C@H]2O)[C@](C)(O)C[C@@H](C)CN(C)[C@H](C)[C@@H](O)[C@]1(C)O
inactive: all assays above

Nc1nc(SCc2ccc([N+](=O)[O-])cc2)c2ncn([C@@H]3O[C@H](CO)[C@@H](O)[C@H]3O)c2n1
inactive: all assays above

C[N+]1(C)CCC(OC(=O)C(c2ccccc2)c2ccccc2)CC1
inactive: all assays above

COc1cccc(OC)c1OCCNCC1COc2ccccc2O1 (stereo not drawn)
inactive: all assays above

Clc1ccc(N2CCN(Cc3cc4ccccn4n3)CC2)cc1
inactive: all assays above

O=C(CCc1ccncc1)NNC(=O)N1Cc2ccccc2Oc2ccc(Cl)cc21
inactive: all assays above

CCCCCCCCCCCCCCCCCCN(CCCCCCCCCCCCCCCCCC)CCCN(CCO)CCO
inactive: all assays above

O=C(O)c1cc(=O)c2c(Cl)cc(Cl)cc2[nH]1
inactive: all assays above
